The sample as a whole holds a higher share of hits than the screen did.
Pf apPOL block = Pf-apPOL DNA polymerase inhibition; actives 0.25% (n = 210,000); Recombinant Pf-apPOL, molecular beacon fluorescence, 1.5 h; AID 1794808; inhibition, % at 10 µM
mHTT-CaM PPI inh = mHTT-calmodulin interaction abrogation | P42858 | AlphaScreen His-mHTT/GST-CaM binding, luminescence | inhibition, % at 15 µM | actives 3.6% (n = 190,000) | AID 1671202
Each line names hits and unclear results; the compound was inactive in the other large screens. Rule as the data show it: active = inhibition above about 50%; inactive = the rest.

O=[N+]([O-])c1cc2c(cc1C=Nc1ccc(Cl)c(Cl)c1)OCO2	none
COc1cccc(Oc2nonc2N)c1	none (no result: Pf apPOL block)
O=C(NCCc1ccccn1)c1cccnc1N1CCNC(c2ccccc2)C1 (centres undefined)	none
CC(C)(C)C(=O)Nc1sc2c(c1C(=O)Nc1ccccn1)CCCC2	none
CCN(CC)c1ccc(CN2CCN(C)CC2)cc1	mHTT-CaM PPI inh 68
Cc1ccc(S(=O)(=O)N=C(Nc2ccc([N+](=O)[O-])cc2[N+](=O)[O-])c2ccccc2)cc1	none
COc1ccc(C2=NC3(CCN(C(C)C)CC3)NC(c3ccccc3O)C2)cc1 (centres undefined)	none
Cc1nn(-c2ccc(C(=O)N3CCN(c4cccc(Cl)c4)CC3)cc2)c2c1C(=O)CCC2	mHTT-CaM PPI inh 83
O=C(NC1CCCCCC1)C1c2ccccc2C(=O)N1Cc1ccc(F)cc1Cl (centres undefined)	none
COc1cccc(C2(O)CC(C(F)(F)F)=NN2C(=O)c2ccccc2[N+](=O)[O-])c1 (centres undefined)	none
OC(C#CC12CC3CC(CC(C3)C1)C2)c1cccnc1 (centres undefined)	none
COc1ccc(Cl)cc1NC(=O)C(Cc1ccccc1)N1C(=O)C2C3C=CC(C3)C2C1=O (centres undefined)	mHTT-CaM PPI inh 51.0
O=C(c1ccccc1)N1CCC(CCNS(=O)(=O)c2ccc(F)cc2F)CC1	mHTT-CaM PPI inh 50
Cc1ccc(NCN2C(=O)C3CCCCC3C2=O)cc1 (centres undefined)	none
CCOc1ccc(N2CC(c3nnc(NC(=O)c4cccc(Cl)c4)o3)CC2=O)cc1 (centres undefined)	mHTT-CaM PPI inh 77.3
Cc1ccc(-n2nc3c(c2NC(=O)COc2ccccc2)CS(=O)(=O)C3)cc1	none
CCOc1ccc(C(=O)N2CCC3(CC2)NC(=O)c2cc(C)ccc2N3CC)cc1	none
CCn1ccc2oc(C)c(C(=O)NCc3cc(C)ccc3C)c2c1=O	none
CCOc1cc(/C=C2\SC(=Nc3ccccc3)NC2=O)cc(Br)c1O	mHTT-CaM PPI inh 86
CC1OC(=O)N(c2cc(Cl)cc(Cl)c2)C1=O (centres undefined)	none (no result: mHTT-CaM PPI inh)
COc1nccnc1NC1CCN(C(=O)c2ccc(C)cc2)CC1	none
O=C(O)c1cc([N+](=O)[O-])c(C(=O)O)cc1Oc1cc(Cl)c(Cl)cc1Cl	none
CCCCNC(=O)CN1C(=O)/C(=C/c2ccc(C(F)(F)F)cc2)Sc2ccccc21	none
O=C(c1cccc([N+](=O)[O-])c1)c1ccc2c(c1)C(=O)N(CC1CCCO1)C2=O (centres undefined)	none
COc1cc(-c2nc3ccccn3c2N=Cc2cc([N+](=O)[O-])cc([N+](=O)[O-])c2O)ccc1O	none
FC(F)(F)c1nnc2n1N=C(c1ccc(Cl)c(Cl)c1)CS2	none
CCOc1nc(N=C(N)N)nc2c(C)cccc12	mHTT-CaM PPI inh 65.1
O=C1c2ccccc2NC(c2ccc(Cl)cc2Cl)N1O (centres undefined)	none
COc1ccc(C)cc1NCc1ccncc1	none
O=C(CCN1C(=O)c2ccccc2C1=O)NCc1ccccc1Cl	none
COc1ccc(CN2CCN(c3ccc([N+](=O)[O-])cc3)CC2)cc1C	none
OC[C@@H]1Cc2ccccc2CN1	none (no result: Pf apPOL block)
Cc1ccc2c(c1)C(=O)NC1(CCN(C(=O)c3cccc(F)c3)CC1)N2C	none
CCOc1ccccc1NC(=O)c1c(NCc2cccc(OC)c2OC)sc2c1CCC2	none
Cc1cccc(C(=O)Nc2c3c(nn2-c2cccc(C)c2C)CSC3)c1	none
O=C(Nc1c2c(nn1-c1ccc(Cl)cc1)CSC2)C1CCCC1	none
Cc1cc(O)c(C(C)(C)C)cc1Sc1cc(C(C)(C)C)c(O)cc1C	mHTT-CaM PPI inh 100 (no result: Pf apPOL block)
Cc1c(C(C)(C)C)sc(=NS(=O)(=O)c2cccc([N+](=O)[O-])c2)n1C	none
Cc1cc2[nH]c(C(=O)Nc3ccccc3C)c(CN3CCOCC3)c2s1	mHTT-CaM PPI inh 50
COc1cc(SC)ccc1C(=O)n1nnc2ccccc21	mHTT-CaM PPI inh 91.0
CC(C)n1cc2cc(C(=O)NCc3ccc(Cl)cc3)sc2c1	mHTT-CaM PPI inh 73
COCCNC(=O)C1CCN(Cc2cc3ccccc3n2Cc2cccc(C)c2)CC1	mHTT-CaM PPI inh 60.4
O[C@@H]1CN(CC2CCCCC2)[C@@H](c2ccccc2)C[C@H]1n1cc(C2CC2)nn1	none
COc1cc(OC)c2ccc(=O)oc2c1C(CCN1CCN(c2ccccc2)CC1)c1ccc(N(C)C)cc1 (centres undefined)	mHTT-CaM PPI inh 84
COc1cccc(CN2COc3ccc4c(c3C2)OC(=Cc2ccncc2)C4=O)c1	none
Cc1ccc(S(=O)(=O)Nc2nc(-c3ccccc3)c(-c3ccccc3)o2)cc1	mHTT-CaM PPI inh 50
CC(=O)N(c1ccc(C)cc1)C1SC(=O)N(c2ccc(C)cc2)C1=O (centres undefined)	none
CC(C)CC1C(=O)N(Cc2cn(CCC3OCCO3)nn2)CCS(=O)(=O)N1Cc1ccc(-c2cccc(N(C)C)c2)cc1 (centres undefined)	mHTT-CaM PPI inh 72
CS(=O)(=O)N1CCN(C(=O)Cc2csc(NC(=O)c3ccco3)n2)CC1	none
CCN(CC)C(=O)CC[C@H]1CC[C@]2(CCCN(Cc3cccs3)C2)O1	none

Screens as filed in PubChem.
